The values below come from PubChem BioAssay.

Results filed as inconclusive are left out. Activity calls are given as the source filed them.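 How the source made its calls, unless noted: active means growth inhibition above 25% in both replicates, a cutoff set 3 SD above the mean; inconclusive means above 25% in only one replicate; inactive means the rest.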

Assay [1] in a line: SK-BR-3 cell growth inhibitors, pilot screen, 24 h, human (AID 572;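 active means viability at or below 10% of carrier control in both of two separate runs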;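 further: compound exposure lasted between 18 and 24 h rather than exactly 24 h; 100% = carrier-treated control wells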). The conditions noted are these: SK-BR-3 viability, CellTiter-Glo luminescence, at 10 µM, stronger effect = lower value.
The nature of assay [2]: HUVEC growth inhibition – cell-based, human, primary screen (AID 575;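 active means viability at or below 30% in both replicate assays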;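 further: 100% = median of untreated cell wells with 0.1% DMSO on each plate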). To be noted: HUVEC proliferation, CellTiter-Glo luminescence, 72 h; at 10 µM; stronger effect = lower value.
Assay [3] in a line: reversal of MRP1-mediated doxorubicin resistance, pilot screen, H69AR cells, doxorubicin co-treatment (AID 601;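 active means viability loss from added drug above about 55%, and viability with drug at most 40%, in both replicates, limit read from the data, passing the limit was not always enough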). To be noted: CellTiter-Glo, 72 h, at 10 µM; for differential viability (reversal): stronger effect = higher value.
Assay [4] can be described thus: 384-well plate pilot, post-Golgi transport modulator project, inhibition of yeast transport mutant growth (AID 636; in the data active means inhibition above about 31%). To be noted: absorbance 615 nm, about 18 h, stronger effect = higher value.
The nature of assay [5]: growth suppression of yeast trafficking mutant, preliminary HTS, modulators of trafficking downstream of Golgi apparatus project, 1536-format plate, OD 615 nm (AID 637; in the data active means inhibition above about 30%). To be noted: yeast transport mutant growth, absorbance 615 nm, 18 h; stronger effect = higher value.
The nature of assay [6]: OD615 S. cerevisiae growth inhibition, permissive medium, pilot counter-assay, permissive growth control for S. cerevisiae lifespan shortening project (AID 705). To be noted: OD615, 24 h, at 10 µM, stronger effect = higher value.
Assay [7] in a line: Restrictive medium S. cerevisiae growth inhibition, OD615, pilot screen of yeast lifespan reduction project, restrictive growth control (AID 706;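 active means growth inhibition above a set limit, 3 SD over mean compound inhibition, in both replicates, cut at about 43% in these data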;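 further: modified DeaD lifespan yeast strain shifted to restrictive glucose medium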). The conditions noted are these: OD615, 48 h, at 10 µM, stronger effect = higher value.
A short description of assay [8]: viability gain of MRP-1-high H69AR cells under doxorubicin, pilot screen, MRP-1 activator project, CellTiter-Glo, duplicate (AID 807;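 active means viability increase at or above a cutoff of the median across tested compounds plus 3 SD, cut at about 8.5% in these data, passing the limit was not always enough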;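 further: compound pretreatment 18-22 h then 72 h combined with doxorubicin; 0% = doxorubicin alone and 100% = vehicle without doxorubicin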). The conditions noted are these: H69AR viability with doxorubicin, CellTiter-Glo luminescence; at 10 µM; stronger effect = higher value.
Assay [9] is described as follows: growth suppression of beta-catenin knockout HCT116, pilot screen, human colon tumor cells (AID 823;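 active means cell viability at or below a set limit in both duplicate runs, the limit being the all-compound median minus 4 SD, cut at about 23% in these data, passing the limit was not always enough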;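 further: 0% = wells killed by 20 µM Hyamine and 100% = untreated DMSO cell wells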). The conditions noted are these: CellTiter-Glo, 60 h, at 10 µM, stronger effect = lower value.
Assay [10] in a line: growth suppression of PTEN-deleted HCT116, pilot screen, cell-based, HCT116 clonal line, CellTiter-Glo (AID 824;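 active means viability at or below 27.92% in each of two runs, the all-compound median minus 4 SD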;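 further: 0% = 20 µM Hyamine control and 100% = vehicle cell control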). To be noted: 60 h, at 10 µM, stronger effect = lower value.
Assay [11] is described as follows: inhibitors of the yeast RAM network, pilot screen, dse1pr::URA3 reporter, 5-FOA selection (AID 869;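 active means inhibition over a set limit, the all-compound mean plus 3 SD, in both replicate runs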;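 further: 0% = DMSO wells with no growth and 100% = 10 µM 1-NA-PP1 with full growth; RAM network block rescues cells from 5-FOA so hits raise OD615 growth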). The conditions noted are these: S. cerevisiae dse1pr::URA3 5-FOA growth, OD615, 2 d; at 10 µM; stronger effect = higher value; strain carries analog-sensitive mutant Cbk1 kinase.
A short description of assay [12]: RAM signaling pathway blockade in yeast – S. cerevisiae, Pdr1DBD-CYC8 efflux-inhibited sensitized strain, primary screen (AID 1298;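 active means RAM network inhibition above 8.4% in each of two replicates, 3 SD over the compound average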;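 further: 0% = DMSO untreated cells without growth and 100% = 10 µM 1-NA-PP1 full growth; higher means more yeast growth rescued from 5-FOA killing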). To be noted: S. cerevisiae cbk1-as DSE1-URA3 strain, 5-FOA growth OD615, 2 d; at 50 µM; stronger effect = higher value.
Assay [13] can be described thus: growth inhibitors of H69AR lung tumor, primary screen, human, duplicate replicates (AID 580;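 active means viability at or under a set limit in both replicates, limit being median viability minus 3 SD, cut at about 48% in these data, passing the limit was not always enough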;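 further: 100% = mean luminescence of untreated wells and 0% = no signal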). To be noted: H69AR lung tumor cells viability, ATP luminescence, 72 h; at 10 µM; stronger effect = lower value.
The mark [14] stands for this setting: H69AR cells + 2 uM doxorubicin, measured here: viability with 2 uM doxorubicin, stronger effect = lower value.
Where [15] appears, read: H69AR cells, compound alone cytotoxicity.

In the case of `Cc1ccc(C)n1-c1ccc(-n2cnnn2)cc1`, the viability was 103% (inactive) in assay [1]; 97.5% (inactive) in assay [2]; 76.6% in [3] (setting [14]); 52.4% in assay [3] (setting [15]); 9.95% (active) in assay [9]; 10.3% (active) in assay [10]. Further, in assay [3] (H69AR cells + 2 uM doxorubicin), the differential viability (reversal) is -24.2% (inactive). Also, the inhibition in assay [4] was -3.47% (inactive); in assay [5], -1.09% (inactive); in assay [11], 1.65% (inactive). Besides, the growth inhibition was -9.52% (inactive) in assay [6] and 0.21% (inactive) in assay [7]. For the same compound, the viability increase in assay [8] was -7.7% (inactive). Besides, in assay [12], the RAM network inhibition was 5.78% (inactive).

For the compound `Brc1ccc2ncnc(Nc3ccc(N4CCOCC4)cc3)c2c1`, the viability is 86% (inactive) in assay [1]; 77.8% (inactive) in assay [13]; 91.9% in [3] (setting [14]); 77.8% in assay [3] (setting [15]); 81.9% (inactive) in assay [9]; 72.9% (inactive) in [10]. In assay [3] (H69AR cells + 2 uM doxorubicin), the differential viability (reversal) was -14.1% (inactive). Besides, the figures for the inhibition in [4], in assay [5] and in assay [11] were -2.27% (inactive), -4.36% (inactive) and 1.01% (inactive), respectively. Also, the results for the growth inhibition in assay [6] and in assay [7] were -5.24% (inactive) and 11% (inactive), respectively. In [8], the viability increase is -6.53% (inactive). For the same compound, in [12], the RAM network inhibition is 3.74% (inactive).

`Cc1cccc(OCC(=O)Nc2ccc(N3CCCC3)cc2)c1C`: the viability was 112% (inactive) in [1]; 88.2% (inactive) in [2]; 59.7% in assay [3] (setting [14]); 56.5% in assay [3] (setting [15]); 72.4% (inactive) in assay [9]; 84.8% (inactive) in [10]. Besides, the differential viability (reversal) in assay [3] (H69AR cells + 2 uM doxorubicin) was -3.12% (inactive). Besides, the inhibition is -9.2% (inactive) in assay [4], 1.64% (inactive) in [5] and 2.95% (inactive) in assay [11]. Further, the growth inhibition in [6] is 15.7% (inactive); in assay [7], 14.8% (inactive). Moreover, in [8], the viability increase was -3.79% (inactive). In addition, in assay [12], the RAM network inhibition is 5.36% (inactive).

As to `CCOC(=O)Cn1c(CN(C)Cc2ccccc2)nc2c1c(=O)n(C)c(=O)n2C`, the viability in assay [1] is 94% (inactive); in [2], 112% (inactive); in [13], 87.1% (inactive); in assay [3] (setting [14]), 96.6%; in assay [3] (setting [15]), 87.1%; in assay [9], 82.9% (inactive). For the same compound, the differential viability (reversal) in assay [3] (H69AR cells + 2 uM doxorubicin) is -9.54% (inactive). Besides, the inhibition is -7.43% (inactive) in assay [4], 0.18% (inactive) in [5] and 0.24% (inactive) in assay [11]. The growth inhibition in assay [6] is -28.8% (inactive); in [7], -4.63% (inactive). Besides, the viability increase in assay [8] was -2.98% (inactive). The RAM network inhibition in [12] is -0.42% (inactive).

Regarding `O=C(Nc1cnccn1)c1cccs1`, the viability in assay [1] is 115% (inactive); in [2], 106% (inactive); in [13] it was 99% (inactive); in assay [3] (setting [14]), 91.7%; in assay [3] (setting [15]), 99%; in [10], 94.2% (inactive). For the same compound, the differential viability (reversal) in [3] (H69AR cells + 2 uM doxorubicin) is 7.32% (inactive). In addition, the inhibition is -10.8% (inactive) in assay [4], 1.77% (inactive) in [5] and 0.89% (inactive) in [11]. The growth inhibition in [6] is -10.4% (inactive); in assay [7] it was 1.52% (inactive). Also, in assay [8], the viability increase was -2.25% (inactive). Besides, the RAM network inhibition in [12] was 7.21% (inactive).

As for `CCCn1c(=O)c(C(=O)NCc2ccccn2)c(O)c2ccccc21`, the viability in [1] is 78% (inactive); in assay [2], 101% (inactive); in assay [3] (setting [14]), 69.6%; in assay [3] (setting [15]), 57.5%; in [9], 87.4% (inactive); in assay [10], 104% (inactive). Further, in [3] (H69AR cells + 2 uM doxorubicin), the differential viability (reversal) is -12% (inactive). For the same compound, the inhibition in [4] was 2.27% (inactive); in assay [5], 13.6% (inactive); in assay [11], -1.17% (inactive). The growth inhibition is 4.69% (inactive) in assay [6] and 12.5% (inactive) in [7]. The viability increase in assay [8] is 1.19% (inactive). The RAM network inhibition in assay [12] was -1.94% (inactive).

Consider `COC(=O)c1cc(=O)n(Cc2ccc3c(c2)OCO3)c(=Nc2ccccc2)s1`, for which the viability in assay [1] is 90% (inactive); in assay [3] (setting [14]), 43.1%; in assay [3] (setting [15]), 38.1%; in assay [9], 71.1% (inactive); in assay [10] it was 73.3% (inactive). The differential viability (reversal) in assay [3] (H69AR cells + 2 uM doxorubicin) was -4.97% (inactive). The inhibition is -5.2% (inactive) in assay [4], 4.43% (inactive) in [5] and 3.41% (inactive) in assay [11]. For the same compound, the growth inhibition was 4.22% (inactive) in assay [6] and -1% (inactive) in assay [7]. In addition, the viability increase in assay [8] is -5.95% (inactive). In addition, the RAM network inhibition in assay [12] was 5.96% (inactive).

For `Cc1ccc2c(c1)C1CCCC3C1N2CC(=O)N3Cc1ccccc1` (configuration not stated), the viability in assay [1] was 117% (inactive); in [13], 75.5% (inactive); in assay [3] (setting [14]), 81.3%; in [3] (setting [15]), 75.5%; in assay [10], 53.3% (inactive). Also, the differential viability (reversal) in assay [3] (H69AR cells + 2 uM doxorubicin) is -5.75% (inactive). For the same compound, the inhibition is 0.27% (inactive) in assay [4], 0.97% (inactive) in assay [5] and 2.56% (inactive) in [11]. The results for the growth inhibition in assay [6] and in assay [7] were -8.15% (inactive) and -24.9% (inactive), respectively. Besides, the viability increase in [8] was -0.44% (inactive). The RAM network inhibition in assay [12] was 7.32% (inactive).

Take `Cc1ccc(-c2cc(C(F)F)n3ncc(C(=O)N4CCN(c5ccccn5)CC4)c3n2)cc1`: the viability is 99.5% (inactive) in assay [1]; 49.2% (inactive) in [2]; 52.2% in assay [3] (setting [14]); 56% in assay [3] (setting [15]); 54.3% (inactive) in [9]; 55.4% (inactive) in assay [10]. Further, the differential viability (reversal) in [3] (H69AR cells + 2 uM doxorubicin) is 3.75% (inactive). The inhibition in assay [4] is -6.4% (inactive); in [5] it was 6.5% (inactive); in [11], -1.01% (inactive). Also, the results for the growth inhibition in assay [6] and in [7] were -6.85% (inactive) and 4.28% (inactive), respectively. Also, in [8], the viability increase is -5.43% (inactive). The RAM network inhibition in assay [12] was 6.29% (inactive).

In the case of `O=S(=O)(NCC(O)COCc1ccco1)c1cccs1` (configuration not stated), the viability is 114% (inactive) in [2]; 83.7% (inactive) in [13]; 84.3% in [3] (setting [14]); 83.7% in [3] (setting [15]); 92.8% (inactive) in assay [9]. Further, the differential viability (reversal) in assay [3] (H69AR cells + 2 uM doxorubicin) was -0.665% (inactive). The inhibition is -6.62% (inactive) in [4], -5.56% (inactive) in assay [5] and 1.09% (inactive) in assay [11]. Besides, the growth inhibition in assay [6] is -10.3% (inactive); in assay [7], 2.05% (inactive). Moreover, the viability increase in assay [8] is -3.34% (inactive). For the same compound, the RAM network inhibition in [12] is 6.29% (inactive).
